Measurements as given in ChEMBL document CHEMBL4888484, “Replenishing the malaria drug discovery pipeline: Screening and hit evaluation of the MMV Hit Generation Library 1 (HGL1) against asexual blood stage Plasmodium falciparum ,using a nano luciferase reporter read-out” (2022).
Hit rate of the full screen: of about 150,000 compounds, about 540 (0.36%) showed an effect of 50% or more. Only a selection was taken, and strong results are over-represented in it overall.

Tested on: Plasmodium falciparum
Test: Primary screen in NF54 nanoGlo assay, in single point, at 2uM, 72h; a lower Z score goes with more inhibition
Type: functional, Erythrocyte
Details: timepoint 72 hour

Row | Compound | % Inhibition [%] | Z score
1 | CN1CCCC[C@@H]1CNC(=O)c1ccc2nc(-c3ccc(F)cc3)cn2c1 | -5 | 0.91
2 | CCCN(CCc1cccs1)C(=O)CCc1cscn1 | -14 | 1.18
3 | Cn1c(-c2ccc(Br)cc2)c[n+](CC(=O)c2ccc(Br)cc2)c1N | 41 | 0.35
4 | NC(=O)CC(=O)Nc1ncc(-c2ccccc2F)s1 | 4 | -0.56
5 | O=C1N[C@H]2CC[C@@H]1CN(C(=O)c1cccc(-c3ccc4nccc(O)c4c3)c1)C2 | -3 | 0.64
6 | CN1CCC(NCCOCc2ccc(Cl)cc2Cl)CC1 | 0 | 0
7 | CC1CC(N2CCCC(n3cnc4ccccc43)C2)CN1C (configuration not stated) | -5 | 0.43
8 | c1ccc2c(N3CCCC3)nc(N3CCN(C4CCCCC4)CC3)nc2c1 | -5 | 0.7
9 | Cc1ccc(S(=O)(=O)Nc2cc3nc4ccccc4nc3n2CCc2ccccc2)cc1 | 100 | -10.64
10 | CCOc1ccc([C@@]2(O)CN3CCCCCC3=[N+]2c2ccc(C)cc2)cc1 | 1 | -0.19
11 | CCOc1cc(CNc2cc(C)ccc2C)cc(Br)c1OCC(=O)Nc1ccccc1 | -2 | 0.3
12 | Cn1nc(NC(=O)c2ccccc2)c2c1CCN(C(=O)C1CCC1)C2 | -10 | 0.86
13 | Cn1c(-c2ccc(Br)cc2)cn2cc(-c3ccc(Cl)cc3)nc12 | 44 | 0.7
14 | COCCCNC(=O)c1cc(Br)ccc1Br | -3 | 0.44
15 | COc1c(C)cnc(Cn2cnc(N)n2)c1C | 8 | -0.99
16 | O=C(Nc1ccc(Cc2ccc(NC(=O)c3ccc(Br)cc3)c(O)c2)cc1O)c1ccc(Br)cc1 | 60 | -1
17 | Fc1cc(Cl)ccc1OC[C@@H]1CCCN2CCCC[C@H]12 | 17 | -2.29
18 | COCCN1C(=O)c2ccc(C(=O)NCc3ccncc3)cc2C1=O | -3 | 0.39
19 | COc1ccc(CN(Cc2ccco2)C(=O)c2cccc(F)c2)cc1OS(=O)(=O)c1ccc(F)cc1 | -33 | 2.87
20 | Cc1cccc(CN2C[C@@H](O)C[C@H]2c2nnc3n2CCN(C(=O)C(C)C)C3)c1 | 4 | -0.68
21 | COc1cccc(-c2nn(-c3nc(-c4ccccc4)cc(C(F)(F)F)n3)c(-c3cccc(OC)c3)c2Cl)c1 | 38 | -3.81

Row | Compound | % Inhibition [%] | Z score
22 | O=C(CCc1cn(-c2ccccc2)nc1-c1ccc2c(c1)OCO2)NC[C@H]1CCCO1 | 0 | 0.04
23 | COc1cc(C(=O)NCCNC(=O)c2cc(-c3ccccc3)nc3ccccc23)cc(OC)c1OC | -11 | 1.69
24 | Cc1ccc(C(=O)Nc2ccc(N3CCCN(C(=O)C4CCCC4)CC3)c(C(=O)N3CCCCC3)c2)cc1 | -4 | 0.58
25 | Cn1c(-c2ccc(Cl)c(Cl)c2)c[n+](CC(=O)c2ccc(F)cc2)c1N | 37 | -4.75
26 | CCC1=Nc2ccccc2N=C(NC(=O)CN2CCN(C)CC2)[C@H]1c1ccccc1 | -6 | 0.93
27 | Cn1ncc2c1CCCN(c1nccn3nc(C(F)(F)F)cc13)C2 | -10 | 1.44
28 | COc1ccc(C(=O)c2cnc3cc(Cl)ccc3c2-c2ccccc2)cc1 | -12 | 1.39
29 | Cc1cc(NC(=O)c2ccc3ccccc3c2)n(-c2nc3c(c(=O)[nH]2)CCC3)n1 | 2 | -0.26
30 | CCOc1ccc(-c2noc([C@@H]3Cc4ccccc4N3C(C)=O)n2)cc1Cl | 19 | -2.19
31 | CCN(C(=O)c1ccccc1Cc1ccc(C)cc1)C1CCOCC1 | -13 | 1.36
32 | COc1cc2cc(NC(C)=N)nc(C)c2cc1OC | 15 | -1.95
33 | COc1cc([C@H](CC(=O)NC2CCN(Cc3ccccc3)CC2)N2Cc3ccccc3C2=O)cc(OC)c1OC | 68 | -9.85
34 | CCN(C)C1(CNC(=O)c2ccc(-c3cc(F)ccc3O)cc2)CCCC1 | 55 | -0.99
35 | OC[C@H]1CCCN(CCNc2ccc3cc(Cl)ccc3n2)C1 | 12 | -1.36
36 | Cc1ccc(-c2cc(C(=O)Nc3ncccc3Cl)c3ccccc3n2)s1 | 3 | -0.34
37 | Cc1oc(-c2cccc(F)c2)[n+]([O-])c1C | 5 | -0.64
38 | C[C@H]1CCCN(c2nc(-c3ccccn3)nc3ccccc23)C1 | 96 | -9.05
39 | Cc1ccc(N2S(=O)(=O)c3ccccc3S2(=O)=O)cc1 | 4 | -0.44
40 | COCC(C)(C)c1noc(-c2ccc(C(F)(F)F)c(=O)[nH]2)n1 | -6 | 0.62
41 | Cc1ccccc1CN[C@H]1CCCOCC1 | -4 | 0.53
42 | c1ccc(C2=NN(c3ccc(-c4cc(-c5ccccc5)[n+](-c5ccccc5)c(-c5ccccc5)c4)cc3)[C@H](c3ccccc3)C2)cc1 | 91 | -14.02

Row | Compound | % Inhibition [%] | Z score
43 | CN1CC[C@@]2(CCC1=O)CN(c1ccnc3ccc(Cl)cc13)CCN2C | -4 | 0.66
44 | Cc1nnc(NCc2ccc(-c3cccc(Cl)c3Cl)o2)n1C | -8 | 0.79
45 | FC(F)(F)c1cnc(N2CCOC3(CCOCC3)CC2)s1 | 105 | -19.68
46 | Cc1cccc(Cc2c(C)nn(-c3nc(C)cc(C)n3)c2O)c1 | 36 | 2.2
47 | CC(C)N(CC1CCC1)C(=O)NC1CCC(Oc2cnccn2)CC1 (configuration not stated) | 29 | -3.26
48 | CC(CN1CCC(N2CCOCC2)C1)c1cccc(Cl)c1 (configuration not stated) | 5 | -0.64
49 | O=C(NCCc1ccccc1)NC1CCCC1 | -11 | 2.11
50 | O=c1[nH]c2cc(Cl)c(S(=O)(=O)Cl)cc2[nH]1 | 69 | -7.82
51 | C[C@H]1CCN(Cc2ccncc2)CCN1Cc1ccccc1 | -16 | 3.16
52 | Nc1n[nH]c(-c2ccc(Br)o2)n1 | 4 | -0.5
53 | Cc1ccc(CS(=O)(=O)N2CCC3CCN(C)CC32)c(F)c1 (configuration not stated) | -7 | 1.13
54 | COc1cccc(S(=O)(=O)N2CCCN(Cc3ccncc3)[C@H](c3ccccc3)CC(=O)NCC2)c1 | 92 | -7.9
55 | C[N+]1(CCCC(=O)c2ccc3c(c2)OCCO3)CCC(c2ccccc2)C1 (configuration not stated) | 73 | -8.3
56 | COc1ccc(-c2cc3n(n2)C[C@@](C)(C(=O)NCc2ccccc2)N(Cc2ccc4c(c2)OCO4)C3=O)cc1 | 52 | -8.23
57 | CCC(=O)Nc1c(S(=O)(=O)c2ccccc2)c2nc3ccccc3nc2n1[C@@H](C)c1ccccc1 | -14 | 1.29
58 | CCc1nnc(NCC(C)(C)CCS(C)(=O)=O)c(C#N)c1CC | 2 | -0.31
59 | Cc1cccc(CN2CCN(C(=O)c3cc(C)nc(N)n3)[C@@H](C)C2=O)c1 | -2 | 0.2
60 | O=C(Cc1n[nH]c(=O)c2ccccc12)N[C@H]1CCCc2c1[nH]c1c(Cl)cccc21 | 3 | -0.39
61 | Oc1cc(CC[C@H]2CCCCN2)cc(-c2cnc3ccccc3n2)c1 | 59 | -7.37
62 | c1nc(NCCC2CCCCC2)c2cnoc2n1 | 7 | -0.88
63 | CC(CNC(=O)N(C)CCc1cccs1)N1CCOCC1C (configuration not stated) | 5 | -0.94

Row | Compound | % Inhibition [%] | Z score
64 | COc1ccc(-c2cn3cc(-c4ccccc4)c4c3n2CCCC4)cc1 | -8 | 1.46
65 | CN(Cc1ccc2cc(O)ccc2c1)C[C@H]1CCCCO1 | 8 | -0.87
66 | CC(C)c1cc(-c2nc(-c3ccccn3)no2)[nH]n1 | -11 | 1.24
67 | CCc1cc(NC(=O)Cc2ccc(OC)cc2)nn1-c1ccc(OC)cc1 | -2 | 0.3
68 | O=C1CCCN1[C@H]1CCCN(S(=O)(=O)CC2CCCCC2)CC1 | -7 | 1.12
69 | O=C(NCCN1CCC[C@H](CO)C1)c1cccc(-c2ccc3occc3c2)c1 | -3 | 0.37
70 | Nc1nc(N2CCN(Cc3ccc(F)cc3)CC2)cc([C@H]2C[C@@H](N)C2)n1 | 16 | -2.35
71 | CC[C@H]1CCCCCN1C(=O)NCCc1nnc(C)s1 | -9 | 1.2
72 | CN(CCO)C[C@@H]1CN(C(=O)C2(c3ccccc3)CCCC2)C[C@@H]1CO | -27 | 2.7
73 | COc1ccccc1N(Cc1ccccc1)C1=NC(=[N+](Cc2ccccc2)c2ccccc2OC)c2ccccc21 | 73 | -6.15
74 | Cc1cc(NCc2csc(N(C)C)n2)nc(Nc2cccc(O)c2)n1 | -3 | 0.61
75 | OCCN(CCO)c1ccc(C(c2ccccc2Cl)c2ccc(N(CCO)CCO)cc2Cl)c(Cl)c1 | -9 | 1.44
76 | CC1CCN(Cn2c(=S)sc3ccccc32)CC1 | -4 | 0.63
77 | Cc1ccccc1NC(=O)[C@H]1c2cccc[n+]2CC(=O)N1c1ccc2c(c1)OCO2 | -9 | 1.37
78 | NC(=NCCOc1ncc(Cl)cc1Cl)N1CCOCC1 | -11 | 1.79
79 | CN1CC[C@H](CN(C)Cc2ccc3cc(O)ccc3c2)C1 | 56 | -7.71
80 | Cc1nc(CC(=O)Nc2cc(C3CC3)nn2-c2ccccc2)cs1 | 38 | -0.78
81 | Cc1cc(C)cc(-c2cc3nc(C)cc(N4CCC(C(=O)Nc5ccc(C)c(Cl)c5)CC4)n3n2)c1 | 36 | 1.15
